These results are taken from PubChem BioAssay (Tox21).

The nature of assay [1]: qHTS assay to identify small molecule agonists of the estrogen receptor alpha (ER-alpha) signaling pathway in the presence of an antagonist - cell viability counter screen (AID 1259386).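 Further: cells exposed to compounds for 22 h at 37 °C before the viability read; nearly all actives have a fitted effect of over 30% in size.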 Further: potency means the concentration at half of the fitted maximal effect. Put shortly:
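Cytotoxicity was measured in parallel with the ERE-luciferase agonist screen, in the same wells. The cells were VM7Luc4E2, which endogenously express ER-alpha, and treatment was with compounds plus 10.0nM ICI-182,780 for 22hr.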
On the technique in general: Quantitative high-throughput screening tests each substance at several concentrations.

The target of assay [2] is Progesterone receptor (Homo sapiens) (UniProt P06401). As to the kind of experiment: qHTS assay to identify small molecule agonists of the progesterone receptor (PR) signaling pathway (AID 1346784; calls by dose curve; further: nearly all actives have a fitted effect of over 30% in size). Put shortly:
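Seed PR-UAS-bla HEK 293T cells (2% charcoal-stripped FBS), incubate 6 hr at 37C; add compounds in DMSO, 16 hr at 37C; add LiveBLAzer B/G substrate, 2 hr RT; read fluorescence intensity.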

For assay [3] the target is unchanged. As to the kind of experiment: qHTS assay to identify small molecule antagonists of the progesterone receptor (PR) signaling pathway (AID 1346795; active means well fitted inhibition curve with a large enough effect in the signal ratio in the repeat runs, not every such curve was filed as active; the % refers to the signal ratio; further: potency means the concentration at half of the fitted maximal effect). Put shortly:
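Screening used a GripTite HEK293T line with PR-responsive UAS-beta-lactamase. Cells were challenged with compound in the presence of 1 nM R5020 final for 16 hr at 37C; B/G FRET substrate, 2 hr room temperature, fluorescence.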

A short description of assay [4]: qHTS assay to identify small molecule antagonists of the progesterone receptor (PR) signaling pathway - cell viability counter screen (AID 1346798). Further: series mostly up to about 92 µM; nearly all actives have a fitted effect of over 50% in size. Put shortly:
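Measures cytotoxicity in parallel with the PR antagonist reporter read: HEK293T PR-UAS-bla cells get compound and R5020 for 16 hr, and remaining viable cells are quantified by CellTiter-Glo luminescence.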

Assay [5] is described as follows: qHTS assay to identify small molecule agonists of the progesterone receptor (PR) signaling pathway - cell viability counter screen (AID 1346799; calls by dose curve; further: nearly all actives have a fitted effect of over 45% in size). An outline of the steps:
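Using the same plates as the PR reporter screen, HEK293T PR-UAS-bla cells received compounds for 16 hr at 37C and were then lysed with CellTiter-Glo; luminescence was read 30 min later at room temperature.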

Assay [6] in a line: qHTS assay to identify small molecule antagonists of the TGF-beta/Smad signaling pathway - cell viability counter screen (AID 1346824). Further: nearly all actives have a fitted effect of over 50% in size. Put shortly: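 SBE-bla HEK 293T cells were plated overnight at 37 C, then given compounds in DMSO plus TGF-beta1 (added as 0.25 ng/mL solution) for 5 hr. After the bla read, CellTiter-Glo was added to the same wells and luminescence read after 30 min at room temperature.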

Assay [7] is described as follows: qHTS assay to identify small molecule agonists of the TGF-beta/Smad signaling pathway - cell viability counter screen (AID 1346829). Further: top concentration of the series differs between compounds; nearly all actives have a fitted effect of over 45% in size. Put shortly:
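Luminescence from CellTiter-Glo, read after a 30 min room-temperature incubation, gives cell viability of SBE-bla HEK 293T cells treated 5 hr with compounds at 37 C.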

Assay [8] is described as follows: qHTS assay to identify small molecule agonists of the TGF-beta/Smad signaling pathway (AID 1346859; active means well fitted activation curve with a large enough effect in the signal ratio in the repeat runs, not every such curve was filed as active; the % refers to the signal ratio; further: series mostly up to about 77 µM). An outline of the steps: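 Beta-lactamase reporter activity downstream of Smad binding elements was measured in stably transfected HEK 293T cells; compounds were incubated for 5 hr, substrate for 2 hr at room temperature.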
Assay [9] concerns the target Thyrotropin-releasing hormone receptor (Homo sapiens) (UniProt P34981). Briefly: qHTS assay to identify small molecule antagonists of the thyrotropin-releasing hormone receptor (TRHR) signaling pathway (AID 1346877; active means well fitted inhibition curve with a large enough effect in the repeat runs, not every such curve was filed as active; further: series mostly up to about 51 µM). Put shortly:
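Antagonism is measured as suppression of the calcium response to 1 nM TRH in TRHR-HEK293 cells that have been dye-loaded for 2 h at 37 °C after overnight plating. Each compound is tested at 15 concentrations in triplicate.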

The nature of assay [10]: Human pregnane X receptor (PXR) small molecule agonists, qHTS cell viability counter screen (AID 1346977). Further: nearly all actives have a fitted effect of over 50% in size. Further: potency means the concentration at half of the fitted maximal effect. Put shortly:
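After a 5hr pre-incubation, PXR-Luc HepG2 cells received compounds plus positive control in DMSO and were kept 24hr at 37C. Cell viability was quantified by fluorescence from CellTiter-Fluor added for the final hour.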

Assay [11] in a line: Caspase-3/7 induction in HepG2 cells by small molecules, qHTS assay (AID 1346978). Further: nearly all actives have a fitted effect of over 15% in size. An outline of the steps:
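Wild-type HepG2 cells (2,000/well) were settled 5 h at 37 C, 5% CO2, then exposed to compounds in DMSO for 17 h. Caspase-3/7 activity was read by luminescence 30 min after adding Caspase-Glo 3/7 reagent at room temperature.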

Assay [12] in a line: Caspase-3/7 induction in CHO-K1 cells by small molecules, qHTS cell viability counter screen (AID 1346979). Further: nearly all actives have a fitted effect of over 35% in size. Further: potency means the concentration at half of the fitted maximal effect. Put shortly: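 Multiplexed with Caspase-Glo 3/7 in CHO-K1 cells, this counter screen added CellTiter-Fluor after 16hr of compound exposure and recorded fluorescence 1hr later.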
The nature of assay [13]: Caspase-3/7 induction in CHO-K1 cells by small molecules, qHTS assay (AID 1346980). Further: nearly all actives have a fitted effect of over 15% in size. Put shortly: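 Wild-type cells were seeded at 1,500 per well and settled 5 hr at 37 C, 5% CO2, then exposed to DMSO-dissolved compounds for 17 hr. Caspase-Glo 3/7 reagent was added, and luminescence was read after 30min at room temperature.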
The nature of assay [14]: Caspase-3/7 induction in HepG2 cells by small molecules, qHTS cell viability counter screen (AID 1346981). Further: nearly all actives have a fitted effect of over 30% in size. Further: potency means the concentration at half of the fitted maximal effect. Put shortly:
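Cell viability is measured as a cytotoxicity counter screen alongside the Caspase-Glo 3/7 readout in identical wells. Wild-type HepG2 cells are treated with test compounds for 16 hr at 37 C before CellTiter-Fluor addition and a 1-hr incubation.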

For assay [15], the target named is Nuclear receptor subfamily 1 group I member 2 (Homo sapiens) (UniProt O75469). Briefly: Human pregnane X receptor (PXR) small molecule agonists, qHTS assay (AID 1346982). Further: nearly all actives have a fitted effect of over 35% in size. Further: potency means the concentration at half of the fitted maximal effect. An outline of the steps:
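Cells: HepG2 stably carrying PXR-Luc. Medium held 5% charcoal-stripped FBS. Compounds in DMSO added after 5 hr plating, incubated 24 hr, then luminescence quantified with ONE-Glo.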

Assay [16] concerns the target Nuclear receptor subfamily 1 group I member 2 (Rattus norvegicus) (UniProt Q9R1A7). Briefly: Rat pregnane X receptor (rPXR) activation by small molecules, qHTS assay (AID 1346983). Further: nearly all actives have a fitted effect of over 20% in size. The note with it: rPXR luciferase reporter cells, One-Glo luminescence, 24 h; stronger effect = higher value. Put shortly: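 Cell-based rPXR luciferase reporter assay, 2,000 cells per well, rested 5hr at 37 C before compound addition in DMSO, then 24 hr at 37 C. One-Glo reagent was added and luminescence read after 30 min at room temperature.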

Assay [17] has as its target Nuclear receptor subfamily 1 group I member 2 (Homo sapiens) (UniProt O75469). Briefly: CYP3A4 induction through human pregnane X receptor (PXR) by small molecules, qHTS assay (AID 1346984). Further: nearly all actives have a fitted effect of over 40% in size. An outline of the steps:
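Quantitative HTS in DPX-2 cells, i.e. HepG2 transfected with PXR response element and CYP3A4-promoter luciferase. Compounds in DMSO incubated 24hr at 37C; then P450-Glo CYP3A4 substrate, 3uM final, 3hr; One-Glo luminescence.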

For assay [18] the target is unchanged. As to the kind of experiment: Human pregnane X receptor (PXR) activation by small molecules, qHTS assay (AID 1346985). Further: nearly all actives have a fitted effect of over 40% in size. Further: potency means the concentration at half of the fitted maximal effect. Put shortly:
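DPX-2 cells (HepG2 co-transfected with a PXR response element and a CYP3A4-promoter luciferase construct) were seeded at 2,000 per well, rested 5 hr at 37C, then exposed to DMSO-dissolved compounds for 24 hr. Activation was read as luciferase luminescence.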

The target of assay [19] is Acetylcholinesterase (Homo sapiens) (UniProt P22303). Briefly: Acetylcholinesterase (AChE) small molecule antagonists: colormetric cell-based qHTS assay (AID 1347395; calls by dose curve; further: nearly all actives have a fitted effect of over 30% in size; further: potency means the concentration at half of the fitted maximal effect). Put shortly:
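In this cell-based qHTS, attached SH-SY5Y cells were treated with test chemicals for 30 min, after which acetylthiocholine hydrolysis was followed by DTNB colour development over 90 min at 37 C.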

The target in assay [20] is Thyrotropin-releasing hormone receptor (Homo sapiens) (UniProt P34981). Briefly: qHTS assay to identify small molecule agonists of the thyrotropin-releasing hormone receptor (TRHR) signaling pathway (AID 1346891; calls by dose curve;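 further: HEK293 cells expressing TRHR with calcium dye readout; series mostly up to about 58 µM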). Put shortly:
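Overnight-plated (18 h, 37 °C, 5% CO2) TRHR-Hek293 cells; 2 h calcium dye at 37 °C; compound in DMSO; 3-min kinetic fluorescence read.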

Molecules are shown by their SMILES. Values joined by “and” are separate entries in the source; they are usually repeats but may differ in a detail not shown here. Equal entries are not always repeated. Records with an inconclusive call do not appear. More than one record can exist for a structure, and the calls need not agree. Active and inactive are the calls of the source. Unless noted, the call rests on the fitted dose curve; in most records, active means well fitted curve in the direction sought with a large enough effect in the repeat runs; inconclusive means weak or mixed curves; inactive means no such curve, though single readings can be large; an effect the other way counts as inactive or inconclusive.
On the % scale 0 is the no-effect control and ±100 the full control effect.

Sequence of Nuclear receptor subfamily 1 group I member 2 (Homo sapiens) (O75469 whole entry, looked up): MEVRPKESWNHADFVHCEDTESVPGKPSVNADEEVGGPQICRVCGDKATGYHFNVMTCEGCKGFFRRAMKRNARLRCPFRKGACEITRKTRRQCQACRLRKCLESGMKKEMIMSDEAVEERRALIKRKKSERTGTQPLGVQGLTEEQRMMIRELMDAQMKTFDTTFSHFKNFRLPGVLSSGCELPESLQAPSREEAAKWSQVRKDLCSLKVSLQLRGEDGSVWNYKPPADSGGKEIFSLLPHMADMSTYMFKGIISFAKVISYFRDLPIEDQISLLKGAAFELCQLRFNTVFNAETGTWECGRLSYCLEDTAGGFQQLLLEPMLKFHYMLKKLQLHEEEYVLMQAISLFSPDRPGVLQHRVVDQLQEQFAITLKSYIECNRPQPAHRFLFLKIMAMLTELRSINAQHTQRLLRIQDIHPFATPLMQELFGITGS
Sequence of Thyrotropin-releasing hormone receptor (Homo sapiens) (P34981 whole entry, looked up): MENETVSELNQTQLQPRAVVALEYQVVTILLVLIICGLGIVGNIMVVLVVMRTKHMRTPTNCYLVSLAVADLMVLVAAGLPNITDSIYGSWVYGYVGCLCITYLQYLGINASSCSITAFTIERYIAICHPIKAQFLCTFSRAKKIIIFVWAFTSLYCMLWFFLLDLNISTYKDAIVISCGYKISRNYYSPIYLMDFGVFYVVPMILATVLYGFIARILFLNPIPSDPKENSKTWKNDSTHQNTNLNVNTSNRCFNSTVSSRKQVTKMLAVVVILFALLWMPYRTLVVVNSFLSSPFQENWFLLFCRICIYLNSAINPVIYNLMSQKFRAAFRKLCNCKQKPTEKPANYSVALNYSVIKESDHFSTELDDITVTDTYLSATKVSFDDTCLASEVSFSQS
Sequence of Nuclear receptor subfamily 1 group I member 2 (Rattus norvegicus) (Q9R1A7 whole entry, looked up): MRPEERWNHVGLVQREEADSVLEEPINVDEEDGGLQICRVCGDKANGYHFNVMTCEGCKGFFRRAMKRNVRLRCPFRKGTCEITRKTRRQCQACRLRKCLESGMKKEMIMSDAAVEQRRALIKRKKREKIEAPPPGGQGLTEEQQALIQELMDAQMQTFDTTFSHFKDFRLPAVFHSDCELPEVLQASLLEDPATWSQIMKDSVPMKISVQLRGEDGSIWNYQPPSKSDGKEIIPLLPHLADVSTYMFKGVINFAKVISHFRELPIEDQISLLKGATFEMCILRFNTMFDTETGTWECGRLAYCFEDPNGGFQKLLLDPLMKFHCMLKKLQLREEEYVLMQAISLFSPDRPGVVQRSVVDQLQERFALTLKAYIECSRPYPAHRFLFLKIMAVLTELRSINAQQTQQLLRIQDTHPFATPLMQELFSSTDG
Sequence of Acetylcholinesterase (Homo sapiens) (P22303 whole entry, looked up): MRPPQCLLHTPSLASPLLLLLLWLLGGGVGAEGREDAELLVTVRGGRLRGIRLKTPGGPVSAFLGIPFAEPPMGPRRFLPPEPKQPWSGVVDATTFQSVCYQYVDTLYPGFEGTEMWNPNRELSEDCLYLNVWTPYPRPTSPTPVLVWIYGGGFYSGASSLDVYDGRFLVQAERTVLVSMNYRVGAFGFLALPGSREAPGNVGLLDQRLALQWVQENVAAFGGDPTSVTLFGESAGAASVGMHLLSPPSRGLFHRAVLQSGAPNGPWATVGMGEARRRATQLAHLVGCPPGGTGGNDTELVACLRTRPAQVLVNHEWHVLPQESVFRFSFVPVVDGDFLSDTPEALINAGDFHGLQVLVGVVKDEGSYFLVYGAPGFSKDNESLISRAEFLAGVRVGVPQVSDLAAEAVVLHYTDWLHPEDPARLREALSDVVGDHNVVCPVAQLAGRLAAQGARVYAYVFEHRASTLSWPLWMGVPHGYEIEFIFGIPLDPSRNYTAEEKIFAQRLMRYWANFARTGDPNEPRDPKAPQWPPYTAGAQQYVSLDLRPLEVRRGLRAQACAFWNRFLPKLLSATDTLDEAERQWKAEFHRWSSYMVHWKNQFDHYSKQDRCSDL
Sequence of Progesterone receptor (Homo sapiens) (P06401 whole entry, looked up): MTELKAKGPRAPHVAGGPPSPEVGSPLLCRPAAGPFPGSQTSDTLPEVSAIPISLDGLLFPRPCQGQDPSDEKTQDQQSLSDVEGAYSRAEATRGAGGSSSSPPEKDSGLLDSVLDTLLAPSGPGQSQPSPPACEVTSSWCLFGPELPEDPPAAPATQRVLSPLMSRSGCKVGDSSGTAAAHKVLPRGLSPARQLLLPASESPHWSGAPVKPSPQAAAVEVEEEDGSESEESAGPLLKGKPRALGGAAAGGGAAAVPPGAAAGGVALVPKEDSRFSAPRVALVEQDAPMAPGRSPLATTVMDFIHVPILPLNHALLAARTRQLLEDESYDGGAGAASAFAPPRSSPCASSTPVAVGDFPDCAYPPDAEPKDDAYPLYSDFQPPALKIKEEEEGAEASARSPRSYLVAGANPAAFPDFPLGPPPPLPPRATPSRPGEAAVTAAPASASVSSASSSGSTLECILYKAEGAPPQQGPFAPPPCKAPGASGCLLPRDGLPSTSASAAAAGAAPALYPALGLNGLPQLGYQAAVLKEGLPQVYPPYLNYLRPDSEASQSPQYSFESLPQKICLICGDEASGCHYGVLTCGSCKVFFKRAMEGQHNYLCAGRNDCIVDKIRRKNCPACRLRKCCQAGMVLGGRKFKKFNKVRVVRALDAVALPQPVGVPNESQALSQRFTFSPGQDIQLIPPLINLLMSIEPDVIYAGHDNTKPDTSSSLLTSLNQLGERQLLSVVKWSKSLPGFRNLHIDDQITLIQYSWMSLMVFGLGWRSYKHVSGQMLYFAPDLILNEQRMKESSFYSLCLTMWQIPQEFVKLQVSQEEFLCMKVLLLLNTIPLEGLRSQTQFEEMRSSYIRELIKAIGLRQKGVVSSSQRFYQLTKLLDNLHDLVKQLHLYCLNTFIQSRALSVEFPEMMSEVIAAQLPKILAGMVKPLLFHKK

`C[N+](C)(C)CCOC(=O)C(O)(c1ccccc1)c1ccccc1`: the Potency result in assay [1], in assay [2], in assay [3], in assay [4], in assay [5] and in assay [6] was “inactive” in each case. Moreover, the Potency result in assay [7], in [9], in [10], in assay [11], in [12] and in [13] was “inactive” throughout. Besides, the Potency entry in assay [14], in [15], in [18] and in assay [19] was “inactive” throughout. Besides, the outcome in assay [8] and in assay [17] was inactive. Also, the max activation in assay [16] was -2.47% (inactive).

Regarding `O=C(O)c1cc(Cl)ccc1Cl`, the Potency entry in assay [1], in assay [2], in assay [3], in [4], in assay [5] and in [6] was “inactive” throughout. The Potency entry in assay [7], in assay [10], in assay [11], in assay [12], in assay [13] and in [14] was “inactive” throughout. Also, the Potency entry in assay [15] and in assay [19] was “inactive” each time. Also, the molecule was called inactive in [8].

For the molecule `CCCC(C)(COC(N)=O)COC(=O)NC(C)C` (stereo unspecified), the Potency result in assay [1], in assay [2], in assay [3], in assay [4], in assay [5] and in assay [6] was “inactive” throughout. Besides, the Potency entry in assay [7], in assay [9], in assay [10], in [11], in [12] and in assay [13] was “inactive” in each case. Moreover, the Potency entry in assay [14], in [15] and in assay [19] was “inactive” throughout. Further, the molecule was called inactive in assay [8] and in assay [20].

Regarding `CCOC(=O)C1OC1(C)c1ccccc1` (stereo unspecified), the Potency entry in [1], in assay [2], in assay [3], in assay [4], in [5] and in assay [7] was “inactive” throughout. Further, the Potency result in assay [9], in [10], in assay [11], in assay [12], in assay [13] and in assay [14] was “inactive” throughout. The Potency result in assay [15] and in [19] was “inactive” throughout. The call in assay [20] was inactive.

Turning to `CN(C)N`, the Potency entry in assay [1], in assay [2], in [3], in assay [4], in assay [5] and in assay [6] was “inactive” throughout. Further, the Potency entry in assay [7], in [9], in [10], in assay [11], in assay [12] and in [13] was “inactive” each time. Moreover, the Potency result in [14], in assay [15] and in assay [19] was “inactive” in each case. In addition, the result in assay [8] and in [20] was inactive.

Take `O=C1CC[C@@]2(O)[C@H]3Cc4ccc(O)c5c4[C@@]2(CCN3CC2CC2)[C@H]1O5`: the Potency result in assay [1], in assay [2], in assay [3], in assay [4], in [5] and in assay [7] was “inactive” each time. Moreover, the Potency entry in assay [9], in [10], in assay [11], in assay [12], in assay [13] and in assay [19] was “inactive” throughout. Also, the result in assay [8] was inactive. The max activation in [16] was -2.95% (inactive).

On to `CN1C[C@H](C(=O)N[C@]2(C)O[C@@]3(O)[C@@H]4CCCN4C(=O)[C@H](Cc4ccccc4)N3C2=O)C=C2c3cccc4[nH]cc(c34)C[C@H]21`, for which the Potency in assay [1] is 24.4 µM (active) and 20.2 µM (active); in [3] it was 48.8 µM (active) and inactive; in assay [10], 39.8 µM (active); in assay [12] it was 30.8 µM (active) and 18 µM (active); in [14], 30.8 µM (active) and 22.6 µM (active); in assay [15], 2.74 µM (active) and 4.03 µM (active). For the same molecule, the Potency in assay [18] is 2.51 µM (active); in [19], 1.01 µM (active) and 8.32 µM (active). The Potency result in assay [2], in [4], in assay [5], in assay [6], in assay [7] and in assay [9] was “inactive” in each case. The Potency result in assay [11] and in assay [13] was “inactive” in each case. In addition, the molecule was called inactive in assay [8] and in assay [17]. Also, the max activation in assay [16] was -2.24% (inactive).
